Results: PubChem BioAssay (NCATS)
Several values for one entry are separate records, joined by “and”; a condition that tells them apart may be missing. Identical values can stand only once. Results filed as inconclusive are left out. Where a call stands in place of a potency, no number is given. Some structures have more than one record in an assay (separate samples or runs), and their calls can disagree. Activity calls are given as the source filed them. Unless noted, the call rests on the fitted dose curve; in most records, active means well fitted curve in the direction sought with a large enough effect; inconclusive means small, poorly fitted or top-dose-only effect, or another doubt; inactive means no such curve, though single readings can be large; an effect the other way counts as inactive or inconclusive.

Legend:
[1] = Cellular Toxicity (caspase-3) H-4-II-E (AID 663);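 further: cells exposed to compound for 16 hr before readout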
Summary of the method: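 Luminescence from caspase-cleaved aminoluciferin substrate, read 20 min after reagent addition, reports caspase 3/7 activation in rat H-4-II-E cells after 16 hr compound exposure. Normalized to DMSO (basal) and 100 uM tamoxifen (100%); AC50 from Hill fits.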

[2] = Cellular Toxicity (caspase-3) Hek293 (AID 664); conditions: HEK293 caspase-3 activation; caspase-3 activation: at 92.2 µM (top of the series), DMSO = 0%, 100 µM tamoxifen = 100%;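 further: cells exposed to compound for 16 h at 37 °C before readout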
Summary of the method: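 Activation of caspase-3/7 is measured as increased luminescence from cleaved peptide-aminoluciferin substrate in HEK293 cells treated 16 hours at 37 °C. AC50 values come from Hill-equation fits of concentration-response data.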

[3] = Cellular Toxicity (caspase-3) N2a (AID 665);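 further: compound exposure lasted 16 h at 37 °C before readout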
Summary of the method: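 Plated mouse neuroblastoma N2a cells received titrated compounds for 16 h in complete medium. Caspase activity was then detected with a peptide-aminoluciferin luminescent reagent.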

[4] = Cellular Toxicity (caspase-3) Renal Proximal Tubule (AID 667);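 further: cells exposed to compound for 16 hours at 37 °C before detection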
Summary of the method: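 Caspase-Glo 3/7 read-out, rat primary kidney proximal tubule cells. Compound exposure 16 h, 37 °C; detection after 1 h at RT. Activity scaled to DMSO and 10 uM staurosporine.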

[5] = Confirmation and Secondary Assay for Modulators of Hemoglobin Beta Chain Splicing at IVS2 654 locus (AID 910);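 further: per-well total GFP intensity by laser scanning cytometry after 2-day treatment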
Summary of the method: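 HeLa cells stably carrying EGFP interrupted by mutant beta-globin IVS2-654 intron (CMV-driven) were treated with compound for 2 days at 37C; corrected splicing was scored as total peak GFP intensity per well (488 nm excitation, 500-520 nm emission).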

[6] = Cell Viability - LYMP2-001 (AID 921);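 further: cells exposed to compound for 24 h at 37 °C; nearly all actives have a fitted effect of over 70% in size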
Summary of the method: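 A lymphoblastoid cell line of human origin was treated with library compounds across a concentration series for 24 hours, and viable cell number was estimated from ATP-driven luciferase light output. Hill modeling gave AC50.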

[7] = Confirmation and Secondary Assay for Modulators of Hemoglobin Beta Chain Splicing at IVS2 705 locus (AID 930);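 further: HeLa cells stably expressing the EGFP-705 splicing reporter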
Summary of the method: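 Restored EGFP fluorescence after 2-day compound exposure reports splicing correction in IVS2-705 EGFP reporter HeLa cells; positive control was 500 nM splice-blocking PNA oligo. Signal measured as well total peak GFP intensity (488 nm excitation).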

[8] = MultiTox-Fluor Cytotoxicity Assay - LYMP1-001 - Dead Cells (AID 946); further: potency means the concentration at half of the fitted maximal effect
Summary of the method: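 LYMP1-001 lymphoblastoid cells (2500/well) treated 16 h at 37 C. Dead-cell protease cleavage of bis-AAF-R110 read at Ex/Em 485/520. Normalized to DMSO and 15 uM tetraoctylammonium bromide; AC50 from Hill fits.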

[9] = MultiTox-Fluor Cytotoxicity Assay - LYMP1-001 - Live Cells (AID 947)
[10] = target: Guanine nucleotide-binding protein G(i) subunit alpha-1 (Homo sapiens) (UniProt P63096); test: qHTS Assay for Inhibitors of RGS12 GoLoco Motif Activity (Green Fluorophore) (AID 879);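 further: negative values mean loss of peptide binding seen as reduced polarization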
Summary of the method: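 Fluorescence polarization assay: 50 nM Gαi1 with 10 nM FITC-labeled RGS12 GoLoco peptide in 10 mM Tris pH 7.5, 150 mM NaCl, 0.1 mM GDP, 0.05% NP40, 10 min at room temperature with compound.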

[11] = qHTS Assay for Identification of Small Molecule Antagonists for NFkB Signaling Pathway (AID 895; active means well fitted inhibition curve with a large enough effect in the signal ratio, with a control signal flat, not every such curve was filed as active; the % refers to the signal ratio)
Summary of the method: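 NFkB-bla ME-180 cervical carcinoma cells with beta-lactamase reporter under NFkB response element; compounds added, then TNF alpha at 10 pM final (EC50), 5 h at 37 C. LiveBLAzer substrate 2 h, room temperature; emission 460/530 nm at 405 nm excitation.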

[12] = qHTS Assay for Identification of Small Molecule Agonists for Thrombopoietin (TPO) Signaling Pathway (AID 917); further: potency means the concentration at half of the fitted maximal effect
Summary of the method: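 IL-3-dependent murine pro-B Ba/F3 cells, stably transfected with human TPO receptor and GpIIb-promoter luciferase, are incubated 24 hrs at 37 C with test compound and 26 pM TPO; luciferase signal is read after 10 min at room temperature.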

[13] = target: Muscarinic acetylcholine receptor M1 (Rattus norvegicus) (UniProt P08482); test: qHTS Assay for Antagonists of Acetylcholine Muscarinic M1 Receptor: Measurement of IP-One Response (AID 944); further: nearly all actives have a fitted effect of over 75% in size
Summary of the method: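 Steps: plate transfected CHO-M1 cells overnight; add test compound, 10 min; add carbachol (200 nM, EC80) in stimulation buffer with LiCl; incubate 30 min; add labelled IP1 tracer and anti-IP1 antibody in lysis buffer; read HTRF after 10 min.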

[14] = target: Pyruvate kinase (Leishmania mexicana) (UniProt Q27686); test: qHTS Validation Assay for Inhibitors of Leishmania Mexicana Pyruvate Kinase (AID 945); further: potency means the concentration at half of the fitted maximal effect
Summary of the method: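 Purified LmPYK (E451W mutant, 0.2 nM) was incubated 1 h at room temperature with 0.5 mM PEP and 0.1 mM ADP in 50 mM imidazole pH 7.2, 50 mM KCl, 7 mM MgCl2; ATP formed was read by PKLight luminescence, normalized to DMSO wells.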

[15] = target: Cytochrome P450 3A4 (Homo sapiens) (UniProt P08684); test: qHTS Assay for Activators of Cytochrome P450 3A4 (AID 885); further: nearly all actives have a fitted effect of over 65% in size
Summary of the method: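 Human CYP3A4 (20 nM) with Luciferin-PPXE at 25 uM (its KM) in 200 mM KPO4; 10 min compound preincubation, then NADPH regeneration and 60 min reaction at RT. Luciferin read by luminescence; normalized to 57 uM ketoconazole full inhibition.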

[16] = target: Cytochrome P450 2D6 (Homo sapiens) (UniProt P10635); test: qHTS Assay for Inhibitors and Substrates of Cytochrome P450 2D6 (AID 891); further: nearly all actives have a fitted effect of over 60% in size; further: potency means the concentration at half of the fitted maximal effect
Summary of the method: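 Human CYP2D6 (5 nM) with 30 uM Luciferin-ME EGE (at Km) in 100 mM KPO4, compound preincubated 10 min, then NADPH regeneration system for 60 min at room temperature. Luciferin read by luminescence; normalized to 1.43 uM quinidine.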

[17] = target: Cytochrome P450 2C19 (Homo sapiens) (UniProt P33261); test: qHTS Assay for Inhibitors and Substrates of Cytochrome P450 2C19 (AID 899); further: nearly all actives have a fitted effect of over 60% in size; further: potency means the concentration at half of the fitted maximal effect
Summary of the method: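 In 50mM KPO4, the reaction held 5nM enzyme and KM-level (10uM) Luciferin-H EGE; it ran 60 min at 37C after NADPH regeneration and a 10 min compound preincubation. Luminescence values were scaled to 57uM ketoconazole as complete inhibition.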

[18] = qHTS Assay for Identification of Small Molecule Antagonists for Thrombopoietin (TPO) Signaling Pathway (AID 918); conditions: TPO-dependent cell signaling reporter, antagonist mode; further: potency means the concentration at half of the fitted maximal effect; nearly all actives have a fitted effect of over 60% in size
Summary of the method: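 First, Ba/F3 reporter cells expressing human TPO receptor were held overnight without IL-3. Next, compound and 26 pM TPO were added. After 24 hrs incubation at 37 C, luciferase luminescence under the Glycoprotein IIb promoter was recorded.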

Chain of Cytochrome P450 2C19 (Homo sapiens) (P33261 whole entry, looked up): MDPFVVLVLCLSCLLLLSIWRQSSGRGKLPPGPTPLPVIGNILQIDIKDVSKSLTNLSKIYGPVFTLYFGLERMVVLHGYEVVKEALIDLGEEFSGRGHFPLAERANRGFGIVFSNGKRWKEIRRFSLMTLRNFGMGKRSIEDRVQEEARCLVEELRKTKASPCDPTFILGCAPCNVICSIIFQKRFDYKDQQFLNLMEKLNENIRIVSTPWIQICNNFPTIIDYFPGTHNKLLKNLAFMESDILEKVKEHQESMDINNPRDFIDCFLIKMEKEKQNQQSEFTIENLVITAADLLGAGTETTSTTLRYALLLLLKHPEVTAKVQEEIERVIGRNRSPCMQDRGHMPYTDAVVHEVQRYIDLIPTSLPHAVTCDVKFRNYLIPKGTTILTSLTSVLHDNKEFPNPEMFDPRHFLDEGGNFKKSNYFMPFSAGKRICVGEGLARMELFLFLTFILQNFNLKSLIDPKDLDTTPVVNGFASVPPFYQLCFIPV
Chain of Cytochrome P450 2D6 (Homo sapiens) (P10635 whole entry, looked up): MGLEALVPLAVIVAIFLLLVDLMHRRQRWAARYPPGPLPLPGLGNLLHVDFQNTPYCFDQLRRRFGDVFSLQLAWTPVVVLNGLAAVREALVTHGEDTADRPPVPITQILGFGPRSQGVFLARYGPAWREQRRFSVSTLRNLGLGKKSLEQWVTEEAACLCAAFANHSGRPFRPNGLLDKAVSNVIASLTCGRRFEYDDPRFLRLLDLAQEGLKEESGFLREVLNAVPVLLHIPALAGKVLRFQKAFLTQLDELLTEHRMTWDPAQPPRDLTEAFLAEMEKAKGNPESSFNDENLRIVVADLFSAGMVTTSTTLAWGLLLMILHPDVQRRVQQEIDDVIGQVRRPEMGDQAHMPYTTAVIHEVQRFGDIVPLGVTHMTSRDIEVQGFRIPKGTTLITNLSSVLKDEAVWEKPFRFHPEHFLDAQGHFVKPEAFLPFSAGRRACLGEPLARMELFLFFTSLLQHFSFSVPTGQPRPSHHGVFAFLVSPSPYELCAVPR
Chain of Guanine nucleotide-binding protein G(i) subunit alpha-1 (Homo sapiens) (P63096 whole entry, looked up): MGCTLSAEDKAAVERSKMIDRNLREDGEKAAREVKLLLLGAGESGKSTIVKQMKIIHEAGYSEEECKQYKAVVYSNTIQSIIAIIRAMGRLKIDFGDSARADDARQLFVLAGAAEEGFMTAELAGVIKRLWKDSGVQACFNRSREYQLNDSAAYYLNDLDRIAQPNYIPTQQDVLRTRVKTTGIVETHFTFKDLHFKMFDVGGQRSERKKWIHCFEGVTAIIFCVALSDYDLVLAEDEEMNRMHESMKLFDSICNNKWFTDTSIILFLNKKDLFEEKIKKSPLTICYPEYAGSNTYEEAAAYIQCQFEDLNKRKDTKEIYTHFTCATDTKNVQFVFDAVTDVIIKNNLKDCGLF
Chain of Pyruvate kinase (Leishmania mexicana) (Q27686 2-499 E452W): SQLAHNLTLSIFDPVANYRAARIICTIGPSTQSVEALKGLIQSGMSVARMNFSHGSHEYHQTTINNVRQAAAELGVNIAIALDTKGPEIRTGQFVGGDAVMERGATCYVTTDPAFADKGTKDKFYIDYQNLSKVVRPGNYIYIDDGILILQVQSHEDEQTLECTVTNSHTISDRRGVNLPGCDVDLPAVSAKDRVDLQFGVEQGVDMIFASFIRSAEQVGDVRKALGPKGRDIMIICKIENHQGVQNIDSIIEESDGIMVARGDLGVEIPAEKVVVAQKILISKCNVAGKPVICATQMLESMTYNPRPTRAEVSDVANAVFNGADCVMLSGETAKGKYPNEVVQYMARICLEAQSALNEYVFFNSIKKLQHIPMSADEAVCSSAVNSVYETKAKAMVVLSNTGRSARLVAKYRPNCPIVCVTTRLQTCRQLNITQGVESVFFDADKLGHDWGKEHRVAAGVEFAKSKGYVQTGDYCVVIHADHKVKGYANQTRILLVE
Chain of Cytochrome P450 3A4 (Homo sapiens) (P08684 whole entry, looked up): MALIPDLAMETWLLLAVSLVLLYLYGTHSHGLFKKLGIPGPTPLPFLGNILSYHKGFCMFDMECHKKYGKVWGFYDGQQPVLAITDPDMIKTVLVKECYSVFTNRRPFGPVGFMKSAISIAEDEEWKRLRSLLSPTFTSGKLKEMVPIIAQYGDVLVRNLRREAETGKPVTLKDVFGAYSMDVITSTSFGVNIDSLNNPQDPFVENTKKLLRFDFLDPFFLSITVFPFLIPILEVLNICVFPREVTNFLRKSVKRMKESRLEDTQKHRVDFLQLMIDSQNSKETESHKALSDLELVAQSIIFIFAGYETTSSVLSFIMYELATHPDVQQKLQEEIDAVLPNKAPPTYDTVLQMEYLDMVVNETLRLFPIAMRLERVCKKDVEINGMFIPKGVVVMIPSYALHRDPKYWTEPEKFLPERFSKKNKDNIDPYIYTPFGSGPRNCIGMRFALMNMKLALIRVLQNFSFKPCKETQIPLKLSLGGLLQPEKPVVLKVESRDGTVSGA
Chain of Muscarinic acetylcholine receptor M1 (Rattus norvegicus) (P08482 whole entry, looked up): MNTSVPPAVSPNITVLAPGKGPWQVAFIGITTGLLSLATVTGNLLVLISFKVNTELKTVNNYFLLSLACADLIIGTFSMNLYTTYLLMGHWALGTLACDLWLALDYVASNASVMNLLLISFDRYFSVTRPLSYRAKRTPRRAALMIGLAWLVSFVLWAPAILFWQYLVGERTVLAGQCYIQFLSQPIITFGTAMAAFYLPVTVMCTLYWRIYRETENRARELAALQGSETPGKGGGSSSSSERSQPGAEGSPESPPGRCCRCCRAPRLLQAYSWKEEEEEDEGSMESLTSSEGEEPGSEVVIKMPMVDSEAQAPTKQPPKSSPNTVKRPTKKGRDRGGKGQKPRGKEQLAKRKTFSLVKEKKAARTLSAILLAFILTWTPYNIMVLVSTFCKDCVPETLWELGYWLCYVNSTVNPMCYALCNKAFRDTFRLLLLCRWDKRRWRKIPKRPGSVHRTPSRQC

CC(C)NCC(O)c1ccc(O)c(O)c1 (centres undefined)
outcome [1]: inactive
Potency [2]: inactive
outcome [3]: inactive
outcome [4]: inactive
Potency [5]: inactive
outcome [6]: inactive
outcome [7]: inactive
Potency [8]: inactive
outcome [9]: inactive

Cn1c(=O)c2[nH]cnc2n(C)c1=O
outcome [1]: inactive
Potency [2]: inactive
outcome [3]: inactive
outcome [4]: inactive
Potency [10]: inactive
Potency [11]: inactive
Potency [5]: inactive
Potency [12]: inactive
outcome [6]: inactive
outcome [7]: inactive
Potency [8]: inactive
outcome [9]: inactive

COc1ccc2[nH]cc(CCNC(C)=O)c2c1
outcome [1]: inactive
Potency [2]: inactive
outcome [3]: inactive
outcome [4]: inactive
Potency [10]: inactive
Potency [11]: inactive
Potency [5]: inactive
Potency [12]: inactive
outcome [6]: inactive
outcome [7]: inactive
Potency [13]: inactive
Potency [14]: inactive
Potency [8]: inactive
outcome [9]: inactive

O=c1c(-c2ccc(O)cc2)coc2cc(O)cc(O)c12
outcome [1]: inactive
Potency [2]: inactive
outcome [3]: inactive
outcome [4]: inactive
Potency [10]: inactive
Potency [15]: inactive
Potency [16]: inactive
Potency [17]: inactive and 20 µM (active)
Potency [5]: inactive
Potency [12]: 1.58 µM (active)
outcome [6]: inactive
outcome [7]: inactive
Potency [14]: 12.6 µM (active)
Potency [8]: inactive
outcome [9]: inactive

CN(C)CCCN1c2ccccc2CCc2ccc(Cl)cc21
Potency [10]: inactive
Potency [15]: inactive
Potency [11]: inactive
Potency [17]: inactive
Potency [5]: inactive
outcome [7]: inactive
Potency [14]: inactive

COc1cc2c(c(OC)c1OC)-c1ccc(OC)c(=O)cc1[C@@H](NC(C)=O)CC2
outcome [1]: inactive
Potency [2]: inactive
outcome [3]: inactive
outcome [4]: inactive
Potency [10]: inactive
Potency [11]: inactive
Potency [13]: inactive
Potency [14]: inactive
Potency [8]: 63.1 nM (active) and 100 nM (active)

CCC1(c2ccccc2)C(=O)NCNC1=O
outcome [1]: inactive
Potency [2]: inactive
outcome [3]: inactive
outcome [4]: inactive
Potency [10]: inactive
Potency [16]: inactive
Potency [11]: inactive
Potency [17]: inactive
Potency [5]: inactive
Potency [12]: inactive
outcome [6]: inactive
outcome [7]: inactive
Potency [8]: inactive
outcome [9]: inactive

CC(C)C(=O)Nc1ccc([N+](=O)[O-])c(C(F)(F)F)c1
outcome [1]: inactive
Potency [2]: inactive
outcome [3]: inactive
outcome [4]: inactive
Potency [10]: inactive
Potency [15]: inactive
Potency [16]: inactive
Potency [5]: inactive
Potency [12]: inactive
outcome [6]: inactive
outcome [7]: inactive
Potency [14]: inactive
Potency [8]: inactive
outcome [9]: inactive

COc1ccc2c(c1)c(CC(=O)O)c(C)n2C(=O)c1ccc(Cl)cc1
outcome [1]: inactive
Potency [2]: inactive
outcome [3]: inactive
outcome [4]: inactive
Potency [10]: inactive
Potency [16]: inactive
Potency [17]: inactive
Potency [5]: inactive
Potency [12]: inactive
outcome [7]: inactive
Potency [8]: inactive
outcome [9]: inactive

Cc1cc(C(C)(C)C)c(O)c(C)c1CC1=NCCN1
Potency [10]: inactive
Potency [15]: inactive
Potency [16]: 3.98 µM (active) and 39.8 nM (active)
Potency [17]: inactive
Potency [5]: inactive
Potency [12]: inactive
outcome [7]: inactive
Potency [14]: inactive

Clc1ccccc1C(c1ccccc1)(c1ccccc1)n1ccnc1
Potency [10]: inactive
Potency [15]: inactive
Potency [16]: 10 µM (active)
Potency [17]: 10 µM (active)
Potency [5]: inactive
Potency [18]: 12.6 µM (active)
outcome [7]: inactive
Potency [14]: inactive

O=c1[nH]cc(F)c(=O)[nH]1
outcome [1]: inactive
Potency [2]: inactive
outcome [3]: inactive
outcome [4]: inactive
Potency [10]: inactive
Potency [16]: inactive
Potency [17]: inactive
outcome [6]: inactive
outcome [7]: inactive
Potency [14]: inactive
Potency [8]: inactive
outcome [9]: inactive
